Source: PubChem
Sampled rows, rich in hits. Any-hit rate of the full collection: about 2.7%.
SENP8 block-1 = inhibitors of human SENP8 protease. purified SENP8, Z-RLRGG-aminoluciferin cleavage, luminescence. inhibition, % at 10 µM. actives 1.2% (n = 330,000). AID 2540; in the data active = inhibition above about 50%
Target sequence (Q96LD8 whole entry, looked up): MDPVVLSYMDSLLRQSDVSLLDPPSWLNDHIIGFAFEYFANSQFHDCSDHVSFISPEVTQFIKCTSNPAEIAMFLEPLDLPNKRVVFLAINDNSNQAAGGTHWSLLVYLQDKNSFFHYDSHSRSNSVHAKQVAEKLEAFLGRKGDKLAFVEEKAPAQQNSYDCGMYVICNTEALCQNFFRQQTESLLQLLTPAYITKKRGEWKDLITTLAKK
SENP6 inh = blocks the human protease SENP6; actives 1.8% (n = 330,000); inhibition, % at 10 µM; Recombinant SENP6 catalytic domain, aminoluciferin luminescence; AID 2599;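 active = inhibition above about 50% at the single tested dose, limit read from the data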;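 also: plate controls were DMSO wells with enzyme for no effect and DMSO wells lacking enzyme for full effect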
HSP90 inh = HSP90 refolding inhibition in rabbit reticulocyte lysate; luciferase refolding luminescence, 3 h; inhibition, % at 5.6 µM; actives 0.91% (n = 290,000); AID 1789;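 active = inhibition above the screen-wide mean plus 3 SD, computed separately per campaign, cut at about 16% in these data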;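 also: 0% = DMSO wells and 100% = 60 µM geldanamycin wells; inhibitors lower the luminescence because luciferase stays unfolded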
SENP7 inh = inhibitors of human SENP7 protease. Q9BQF6. recombinant SENP7, Z-RLRGG-aminoluciferin luminescence, 40 min. inhibition, % at 5 µM. actives 1.5% (n = 330,000). AID 434973;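 active = inhibition above about 50% at the single test dose, limit read from the data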;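 also: plate controls were DMSO with enzyme for no effect and no enzyme buffer wells for full effect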
Target sequence (Q9BQF6 706-1050 limits assumed): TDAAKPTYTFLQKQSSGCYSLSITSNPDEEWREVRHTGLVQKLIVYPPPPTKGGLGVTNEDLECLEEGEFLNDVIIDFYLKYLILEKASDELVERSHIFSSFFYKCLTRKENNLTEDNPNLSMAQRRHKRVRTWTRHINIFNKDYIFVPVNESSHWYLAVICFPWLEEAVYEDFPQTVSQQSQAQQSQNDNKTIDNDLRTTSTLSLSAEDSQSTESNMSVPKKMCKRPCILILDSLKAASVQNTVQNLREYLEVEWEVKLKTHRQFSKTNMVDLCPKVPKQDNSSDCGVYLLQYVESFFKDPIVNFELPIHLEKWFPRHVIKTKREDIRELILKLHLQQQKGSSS
SENP8 block-2 = blocks human SENP8 cleavage of Nedd8 substrate | actives 0.64% (n = 360,000) | inhibition, % at 20 µM | AID 602440 | recombinant SENP8, Nedd8 substrate fluorescence; in the data active = inhibition mostly above about 40%, no sharp cut-off; inactive = mostly below about 27%
HSP90 confirm = HSP90 inhibition, confirmation assay. actives 64% (n = 2,300). AID 1846. inhibition, % at 5.9 µM. rabbit reticulocyte lysate, luciferase refolding luminescence, 3 h. shares compounds with HSP90 inh; in the data active = inhibition above about 18%;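 also: 0% = vehicle wells and 100% = reference inhibitor wells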
FLuc counter = firefly luciferase inhibition, HSP90 counter-screen; shares compounds with HSP90 inh; purified native firefly luciferase, luminescence; inhibition, % at 5.9 µM; actives 48% (n = 2,300);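 active = inhibition above the mean inhibition of all tested sample wells plus 3 SD, cut at about 10% in these data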;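 also: 0% = DMSO with luciferase and 100% = wells lacking luciferase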
* hit, by the source's call; nt = no result given.

SMILES | SENP8 block-1 | SENP6 inh | HSP90 inh | SENP7 inh | SENP8 block-2 | HSP90 confirm | FLuc counter
Cc1ccc(C(=O)CSc2nnnn2C(C)C)c(C)c1 | -12 | -32 | 56* | 0 | 26 | 79* | 72*
Cn1c(=O)c2c(-c3ccccc3)n(-c3cccc(O)c3)cc2n(C)c1=O | nt | nt | nt | nt | -372 | nt | nt
Cc1ccc(S(=O)(=O)Nc2ccc(C(=O)NC3CC3)cc2)cc1 | 10 | 12 | 2 | -8 | 4 | nt | nt
CCOC(=O)/C=C/C(=O)OCC(=O)Nc1cccc(Cl)c1Cl | -3 | -8 | 2 | -7 | 9 | nt | nt
c1ccc2c(c1)CSc1ccccc1N2 | -5 | 0 | nt | 2 | 25 | nt | nt
COc1ccc(C(=O)OCCOc2ccccc2C(C)=O)c(O)c1 | 3 | 13 | 28* | 1 | 4 | 7 | -4
CC1CCCC(=NNC(=O)C2COc3ccccc3O2)C1 (stereo not drawn) | -15 | 19 | nt | -2 | 16 | nt | nt
COc1ccc(Br)c(C(=O)Nc2nc3ccccc3[nH]2)c1 | -28 | -30 | 1 | -6 | 11 | nt | nt
COc1ccc(-c2c(C)nn3c(N)c(C#N)cnc23)cc1OC | -2 | 4 | 2 | 9 | 6 | nt | nt
Cc1ccc(NC(=O)c2ccc3c(c2)OCCO3)cc1 | 26 | 48 | 20* | 34 | 35 | 51* | 45*
COc1ccc(-c2cc(N)n(S(=O)(=O)c3ccc(C)cc3)n2)c(OC)c1 | 3 | -1 | 1 | -4 | 17 | nt | nt
Cc1nonc1C(=O)N/N=C/c1ccncc1 | 0 | -14 | 3 | 26 | 15 | nt | nt
Cc1ccc(C(=O)NC2CCCCCCC2)c(Cl)c1 | 2 | 13 | 42* | -7 | 15 | 63* | 53*
CN(C)c1cccc(C(=O)N/N=C/c2ccccc2F)c1 | -1 | -36 | 36* | 15 | -8 | 73* | 60*
[O-]/[N+](=C\c1ccncc1)c1ccc(Br)cc1 | -3 | 8 | 31* | 16 | 20 | 97* | -10
c1ccc(-c2ccc(-c3ccccn3)nn2)nc1 | 71* | 83* | 28* | 89* | nt | 54* | 36*
CCOc1ccccc1NC(=O)NC1(C(=O)NCC2CCCO2)CCCCC1 (stereo not drawn) | -4 | -17 | -3 | 3 | 3 | nt | nt
O=[N+]([O-])c1ccc(NC2CCCC2)cc1 | -7 | -2 | 20* | -1 | 29 | -7 | -12
CCOc1ccc2c(c1)nc(C)n2C | -8 | -25 | -5 | 6 | 17 | nt | nt
S=c1nc2ccccc2c2nc(-c3ccccc3Br)[nH]n12 | -3 | -10 | 1 | -6 | 24 | nt | nt
Cc1ccc(NC(=S)/C(=C(\[O-])c2ccc(C)c([N+](=O)[O-])c2)[n+]2ccccc2)cc1C | 4 | -8 | 31* | -3 | nt | 17* | -16
O=c1oc(Nc2ccc(F)cc2)nc2ccccc12 | 5 | 28 | 18* | 4 | -267 | 9 | -21
COc1ccc(/C=N\Nc2ccccc2[N+](=O)[O-])c(C(=O)O)c1OC | 0 | -4 | 18* | 7 | 32 | 6 | 8
CC1(C)NC(=O)N(CCOc2cccc(Cl)c2Cl)C1=O | 4 | 14 | 18* | 7 | 17 | -9 | -9
O=C(c1cc(-c2ccccc2O)on1)N1CCCCCC1 | 10 | 5 | 3 | -8 | 7 | nt | nt
SMILES | SENP8 block-1 | SENP6 inh | HSP90 inh | SENP7 inh | SENP8 block-2 | HSP90 confirm | FLuc counter
O=C(Nc1cccc2nsnc12)c1ccc(-c2cccc(Cl)c2)o1 | 12 | 32 | 17* | 9 | -370 | 2 | -9
N/C(=N\OC(=O)c1cccc(F)c1)c1cccc([N+](=O)[O-])c1 | -13 | 30 | 0 | 28 | 17 | nt | nt
O=C(Nc1ccc2nc3n(c(=O)c2c1)CCCCC3)c1ccccc1[N+](=O)[O-] | 1 | -4 | -3 | 11 | 18 | nt | nt
O=C(Nc1ccc2nc3n(c(=O)c2c1)CCCCC3)c1cc([N+](=O)[O-])ccc1F | -4 | 1 | 34* | 1 | 12 | 15 | 4
Cc1ccc(C(=O)NCC(=O)OC(C)C(=O)Nc2ccc(N3CCOCC3)cc2)s1 (stereo not drawn) | 7 | -5 | 20* | 3 | 31 | -4 | -13
COc1ccc(OC)c(Cc2nnc(CCC(=O)NC3C4CC5CC(C4)CC3C5)o2)c1 (stereo not drawn) | 6 | 5 | 18* | 0 | 11 | -7 | -6
Cn1c(=O)n(-c2ccc(Cl)cc2)c(=O)c2c3c(sc21)COC(C)(C)C3 | 9 | 11 | 41* | 0 | 9 | -3 | -5
C#CCOCCOCCOCCNc1nc(N2CCN(C(=O)[C@H](CCCCN)n3cc([C@@H](N)C(C)CC)nn3)CC2)nc(N2CCN(C(=O)[C@H](Cc3cc4ccccc4[nH]3)n3cc([C@@H](N)CC(C)C)nn3)CC2)n1 (stereo partly drawn) | -1 | 4 | 21* | -15 | -30 | 2 | -8
CC(/C=C/c1ccccc1)=N/O | -18 | 24 | -3 | 1 | 21 | nt | nt
Cc1nnc2sc(-c3ccc(N(C)C)cc3)nn2c1=O | 1 | -3 | 20* | 7 | -285 | 8 | -10
Cc1cccc(NC(=O)/C(C#N)=C/c2ccc(Cl)cc2)n1 | -3 | 5 | -3 | -3 | 7 | nt | nt
Cc1cccc(NCc2cc(Cl)cc(Cl)c2O)n1 | 0 | -4 | 18* | 4 | 5 | -2 | -4
Cc1cc(C(=O)CSc2nnc(N)s2)c(C)n1Cc1cccs1 | 16 | 47 | 28* | 4 | 9 | 65* | 59*
O=C(Nc1nccs1)c1cc(-c2ccccc2)nn1-c1ccccc1 | -5 | 7 | 5 | 1 | -62 | nt | nt
NC(=O)CC(NC(=O)Cc1cccc2ccccc12)c1ccc(NC2CCC2)c([N+](=O)[O-])c1 (stereo not drawn) | -8 | -9 | nt | 12 | 30 | nt | nt
O=C(C1CCCCC1)N1CCC(O)(c2ccc(Cl)cc2)CC1 | -3 | 11 | 8 | 8 | 22 | nt | nt
Cc1nnc(N/N=C/c2cc([N+](=O)[O-])c(N3CCC(C)CC3)cc2N2CCC(C)CC2)n1N | -3 | 17 | 76* | 4 | 34 | -9 | -9
NNC(=S)NC1CC2CC1C1C=CCC21 (stereo not drawn) | 0 | -4 | 25* | -2 | 6 | -4 | -10
O=C(COC(=O)c1cccc([N+](=O)[O-])c1)NCc1cccs1 | 1 | 1 | 3 | 5 | 2 | nt | nt
Cc1cc(C(=O)CSc2nnnn2C)c(C)n1Cc1ccco1 | -4 | 3 | 3 | -2 | 9 | nt | nt
CN(C(=O)CSc1nnc(-c2ccccc2)o1)c1c(N)n(Cc2ccccc2)c(=O)[nH]c1=O | -1 | -3 | 19* | 2 | -20 | -3 | -1
CN(CC(=O)Nc1cccc(S(=O)(=O)N2CCCCC2)c1)Cc1ccc(F)cc1 | 2 | -10 | nt | 12 | 19 | nt | nt
Cc1cnn(-c2cc(N/N=C/c3ccccc3F)ncn2)c1 | -1 | -10 | -2 | -2 | 12 | nt | nt
COCCN(Cc1nc(-c2ccc(-c3ccccc3)cc2)oc1C)C(C)C | -12 | 22 | 85* | 14 | -56 | 89* | 21*
Cc1ccc(-c2nc3ccccc3c(=O)n2O)cc1 | -13 | 3 | 4 | -7 | 10 | nt | nt
Cc1ccc2nc(SCC3CCCCO3)[nH]c2c1 (stereo not drawn) | -13 | 5 | 30* | -15 | 12 | 64* | 61*
